Source: the supplement of paper PMC10849652
About 7,900 targets were measured; listed, in parts, are those with a hit and a random draw of the rest. About 0.6% of all pairs of compound and target were hits.

Assays:
Experiment in all cases: log2 fold change, soluble protein after heating vs DMSO (PISA); higher = thermal stabilisation; K562 cells, 10 uM, 30 min; active = over 0.2 and 3.5 SD of the protein, either way, in both replicates (recomputed)
IRAK-1-4 Inhibitor I = compound: C1COCCN1CCN2C3=CC=CC=C3N=C2NC(=O)C4=CC(=CC=C4)[N+](=O)[O-] [IRAK-1-4 Inhibitor I]
Method in brief: (§1)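 Thermal stability values are relative to control samples and come from duplicates. They are expressed as log2 fold changes. For measurement, K562 cells (2×10^6 cells/mL) received 10 μM compound for 30 min, and aliquots were heated for 3 min over 48°C-58°C, pooled, and extracted at 4°C in PBS with 0.5% NP-40. Soluble protein, the supernatant after 21,000xg for 90 min, was quantified by TMTpro 16plex LC-MS/MS with equalised channel sums.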

ibrutinib = compound: C=CC(=O)N1CCC[C@@H](n2nc(-c3ccc(Oc4ccccc4)cc3)c3c(N)ncnc32)C1 [ibrutinib]
Method in brief: as §1

[1] = compound: CC(=O)c1cnc2ccc(-c3cc(Cl)c(O)c(Cl)c3)nc2c1N[C@H]1CC[C@H](CN(C)C)CC1
Method in brief: as §1

ralimetinib = compound: CC(C)(C)Cn1c(N)nc2ccc(-c3[nH]c(C(C)(C)C)nc3-c3ccc(F)cc3)nc21 [ralimetinib]
Method in brief: as §1

[2] = compound: CC(C)(O)CC(=O)NCCn1ccc2ncnc(Nc3ccc(Oc4cccc(C(F)(F)F)c4)c(Cl)c3)c21
Method in brief: as §1

[3] = compound: CC(C)C1=C2N=C(C=C(N2N=C1)NCC3=CC=CC=C3)NCCCCCCN
Method in brief: as §1

[4] = compound: CC(C)C[C@@H](C=O)NC(=O)[C@H](CC(C)C)NC(=O)[C@H](CC(C)C)NC(=O)OCc1ccccc1
Method in brief: as §1

pinometostat = compound: CC(C)N(C[C@H]1O[C@@H](n2cnc3c(N)ncnc32)[C@H](O)[C@@H]1O)[C@H]1C[C@@H](CCc2nc3cc(C(C)(C)C)ccc3[nH]2)C1 [pinometostat]
Method in brief: as §1

[5] = compound: CC1=C(C(CC(=O)N1)C2=CC=C(C=C2)C(F)(F)F)C(=O)NC3=C(C=C4C(=C3)C=NN4)F
Method in brief: as §1

[6] = compound: CC1=C(C2=C(C=C1)C(=O)C3=CC=CC=C3N2CCCN)C
Method in brief: as §1

[7] = compound: CC1=C(C=C(C=C1)NC(=O)C2=CC(=CC=C2)C(C)(C)C#N)NC3=CC4=C(C=C3)N=CN(C4=O)C
Method in brief: as §1

[8] = compound: CC1=C(C=C(C=C1)NC(=O)C2=CC(=CC=C2)N(C)C)NC(=O)C3=CC=C(C=C3)O
Method in brief: as §1

[9] = compound: CC1=CC=C(C=C1)SC2=C3C=C(SC3=CN=C2)C(=O)N
Method in brief: as §1

[10] = compound: CC1=NC(=CC=C1)C2=C(N=C(N2)C(C)(C)C)C3=CC4=NC=CN=C4C=C3
Method in brief: as §1

Nexturastat A = compound: CCCCN(Cc1ccc(C(=O)NO)cc1)C(=O)Nc1ccccc1 [Nexturastat A]
Method in brief: as §1

vemurafenib = compound: CCCS(=O)(=O)Nc1ccc(F)c(C(=O)c2c[nH]c3ncc(-c4ccc(Cl)cc4)cc23)c1F [vemurafenib]
Method in brief: as §1

[11] = compound: CCCS(=O)(=O)Nc1ccc(F)c(C(=O)c2c[nH]c3ncc(Cl)cc23)c1F
Method in brief: as §1

[12] = compound: CCCc1cc(C)[nH]c(=O)c1CNC(=O)c1cc(-c2ccnc(N3CCN(C)CC3)c2)cc2c1cnn2C(C)C
Method in brief: as §1

givinostat = compound: CCN(CC)Cc1ccc2cc(COC(=O)Nc3ccc(C(=O)NO)cc3)ccc2c1 [givinostat]
Method in brief: as §1

barasertib = compound: CCN(CCCOc1ccc2c(Nc3cc(CC(=O)Nc4cccc(F)c4)[nH]n3)ncnc2c1)CCOP(=O)(O)O [barasertib]
Method in brief: as §1

Measured: log2 fold change

FKBP3 (UniProt Q00688)
Sequence of UniProt Q00688 (Q00688 whole entry, looked up): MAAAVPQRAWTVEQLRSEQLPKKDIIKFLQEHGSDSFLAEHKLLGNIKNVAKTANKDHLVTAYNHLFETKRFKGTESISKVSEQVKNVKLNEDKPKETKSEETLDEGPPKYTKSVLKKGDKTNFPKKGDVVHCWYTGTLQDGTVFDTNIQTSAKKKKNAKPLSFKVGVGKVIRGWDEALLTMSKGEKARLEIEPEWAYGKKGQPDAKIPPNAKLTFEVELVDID
inactive: IRAK-1-4 Inhibitor I 0.01 | ibrutinib 0.009 | [1] 0.016 | ralimetinib 0.001 | [2] -0.028 | [3] 0.023 | [4] -0.014 | pinometostat -0.057 | [5] -0.033 | [6] -0.004 | [7] 0.024 | [8] 0 | [9] 0.009 | [10] 0.122 | Nexturastat A -0.002 | vemurafenib -0.015 | [11] -0.041 | [12] -0.013 | givinostat -0.023 | barasertib -0.02

GMEB2 (UniProt Q9UKD1)
active: [6] -0.367
inactive: IRAK-1-4 Inhibitor I -0.021 | ibrutinib 0.061 | [1] -0.022 | ralimetinib 0.018 | [2] -0.158 | [3] 0.006 | [4] -0.128 | pinometostat 0.145 | [5] 0.004 | [7] 0.038 | [8] -0.033 | [9] 0.041 | [10] -0.066 | Nexturastat A 0.09 | vemurafenib 0.012 | [11] 0.041 | [12] -0.088 | givinostat 0.087 | barasertib 0.029

GYG1 (UniProt P46976)
inactive: IRAK-1-4 Inhibitor I -0.055 | ibrutinib 0.025 | [1] -0.29 | ralimetinib 0.176 | [2] 0.029 | [3] -0.114 | [4] 0.064 | pinometostat 0.125 | [5] 0.03 | [6] 0.035 | [7] 0.209 | [8] 0.035 | [9] -0.041 | [10] -0.029 | Nexturastat A 0.146 | vemurafenib 0.014 | [11] 0.046 | [12] 0.101 | givinostat 0.027 | barasertib -0.037

IFRD2 isoform 2 (UniProt Q12894)
inactive: IRAK-1-4 Inhibitor I 0.141 | ibrutinib 0.063 | [1] 0.369 | ralimetinib -0.045 | [2] 0.013 | [3] 0.07 | [4] 0.019 | pinometostat 0.144 | [5] -0.116 | [7] 0.093 | [8] 0.035 | [9] -0.129 | [10] -0.13 | Nexturastat A 0.055 | vemurafenib -0.043 | [11] 0.062 | [12] -0.225 | givinostat -0.2 | barasertib -0.142
active: [6] -1.69

FERMT3 (UniProt Q86UX7)
inactive: IRAK-1-4 Inhibitor I -0.019 | ibrutinib -0.036 | [1] -0.039 | ralimetinib 0.01 | [2] -0.048 | [3] -0.091 | [4] -0.022 | pinometostat -0.002 | [5] -0.009 | [6] 0.003 | [7] 0.019 | [8] -0.024 | [9] 0.037 | [10] 0.054 | Nexturastat A -0.013 | vemurafenib 0.036 | [11] 0.083 | [12] 0.03 | givinostat 0.048 | barasertib 0.019

ICAM1 (UniProt P05362)
inactive: IRAK-1-4 Inhibitor I 0.056 | ibrutinib 0.042 | [1] -0.039 | ralimetinib -0.02 | [2] 0.002 | [3] 0.157 | [4] -0.001 | pinometostat -0.009 | [5] -0.028 | [6] 0.045 | [7] -0.055 | [8] 0.016 | [9] 0.033 | [10] -0.016 | Nexturastat A 0.02 | vemurafenib 0.018 | [11] -0.034 | [12] 0.001 | givinostat -0.014 | barasertib -0.021

GALNT4 (UniProt Q8N4A0)
inactive: IRAK-1-4 Inhibitor I 0.038 | ibrutinib 0.011 | [1] -0.061 | ralimetinib -0.003 | [3] -0.041 | [4] -0.002 | pinometostat 0.014 | [5] -0.004 | [6] 0.072 | [7] 0.008 | [8] 0.017 | [9] -0.029 | [10] 0.013 | Nexturastat A -0.049 | vemurafenib -0.037 | [11] -0.001 | [12] -0.01 | givinostat 0.005 | barasertib 0.011
active: [2] -0.41

HECTD1 (UniProt Q9ULT8)
Sequence of UniProt Q9ULT8 (Q9ULT8 whole entry, looked up): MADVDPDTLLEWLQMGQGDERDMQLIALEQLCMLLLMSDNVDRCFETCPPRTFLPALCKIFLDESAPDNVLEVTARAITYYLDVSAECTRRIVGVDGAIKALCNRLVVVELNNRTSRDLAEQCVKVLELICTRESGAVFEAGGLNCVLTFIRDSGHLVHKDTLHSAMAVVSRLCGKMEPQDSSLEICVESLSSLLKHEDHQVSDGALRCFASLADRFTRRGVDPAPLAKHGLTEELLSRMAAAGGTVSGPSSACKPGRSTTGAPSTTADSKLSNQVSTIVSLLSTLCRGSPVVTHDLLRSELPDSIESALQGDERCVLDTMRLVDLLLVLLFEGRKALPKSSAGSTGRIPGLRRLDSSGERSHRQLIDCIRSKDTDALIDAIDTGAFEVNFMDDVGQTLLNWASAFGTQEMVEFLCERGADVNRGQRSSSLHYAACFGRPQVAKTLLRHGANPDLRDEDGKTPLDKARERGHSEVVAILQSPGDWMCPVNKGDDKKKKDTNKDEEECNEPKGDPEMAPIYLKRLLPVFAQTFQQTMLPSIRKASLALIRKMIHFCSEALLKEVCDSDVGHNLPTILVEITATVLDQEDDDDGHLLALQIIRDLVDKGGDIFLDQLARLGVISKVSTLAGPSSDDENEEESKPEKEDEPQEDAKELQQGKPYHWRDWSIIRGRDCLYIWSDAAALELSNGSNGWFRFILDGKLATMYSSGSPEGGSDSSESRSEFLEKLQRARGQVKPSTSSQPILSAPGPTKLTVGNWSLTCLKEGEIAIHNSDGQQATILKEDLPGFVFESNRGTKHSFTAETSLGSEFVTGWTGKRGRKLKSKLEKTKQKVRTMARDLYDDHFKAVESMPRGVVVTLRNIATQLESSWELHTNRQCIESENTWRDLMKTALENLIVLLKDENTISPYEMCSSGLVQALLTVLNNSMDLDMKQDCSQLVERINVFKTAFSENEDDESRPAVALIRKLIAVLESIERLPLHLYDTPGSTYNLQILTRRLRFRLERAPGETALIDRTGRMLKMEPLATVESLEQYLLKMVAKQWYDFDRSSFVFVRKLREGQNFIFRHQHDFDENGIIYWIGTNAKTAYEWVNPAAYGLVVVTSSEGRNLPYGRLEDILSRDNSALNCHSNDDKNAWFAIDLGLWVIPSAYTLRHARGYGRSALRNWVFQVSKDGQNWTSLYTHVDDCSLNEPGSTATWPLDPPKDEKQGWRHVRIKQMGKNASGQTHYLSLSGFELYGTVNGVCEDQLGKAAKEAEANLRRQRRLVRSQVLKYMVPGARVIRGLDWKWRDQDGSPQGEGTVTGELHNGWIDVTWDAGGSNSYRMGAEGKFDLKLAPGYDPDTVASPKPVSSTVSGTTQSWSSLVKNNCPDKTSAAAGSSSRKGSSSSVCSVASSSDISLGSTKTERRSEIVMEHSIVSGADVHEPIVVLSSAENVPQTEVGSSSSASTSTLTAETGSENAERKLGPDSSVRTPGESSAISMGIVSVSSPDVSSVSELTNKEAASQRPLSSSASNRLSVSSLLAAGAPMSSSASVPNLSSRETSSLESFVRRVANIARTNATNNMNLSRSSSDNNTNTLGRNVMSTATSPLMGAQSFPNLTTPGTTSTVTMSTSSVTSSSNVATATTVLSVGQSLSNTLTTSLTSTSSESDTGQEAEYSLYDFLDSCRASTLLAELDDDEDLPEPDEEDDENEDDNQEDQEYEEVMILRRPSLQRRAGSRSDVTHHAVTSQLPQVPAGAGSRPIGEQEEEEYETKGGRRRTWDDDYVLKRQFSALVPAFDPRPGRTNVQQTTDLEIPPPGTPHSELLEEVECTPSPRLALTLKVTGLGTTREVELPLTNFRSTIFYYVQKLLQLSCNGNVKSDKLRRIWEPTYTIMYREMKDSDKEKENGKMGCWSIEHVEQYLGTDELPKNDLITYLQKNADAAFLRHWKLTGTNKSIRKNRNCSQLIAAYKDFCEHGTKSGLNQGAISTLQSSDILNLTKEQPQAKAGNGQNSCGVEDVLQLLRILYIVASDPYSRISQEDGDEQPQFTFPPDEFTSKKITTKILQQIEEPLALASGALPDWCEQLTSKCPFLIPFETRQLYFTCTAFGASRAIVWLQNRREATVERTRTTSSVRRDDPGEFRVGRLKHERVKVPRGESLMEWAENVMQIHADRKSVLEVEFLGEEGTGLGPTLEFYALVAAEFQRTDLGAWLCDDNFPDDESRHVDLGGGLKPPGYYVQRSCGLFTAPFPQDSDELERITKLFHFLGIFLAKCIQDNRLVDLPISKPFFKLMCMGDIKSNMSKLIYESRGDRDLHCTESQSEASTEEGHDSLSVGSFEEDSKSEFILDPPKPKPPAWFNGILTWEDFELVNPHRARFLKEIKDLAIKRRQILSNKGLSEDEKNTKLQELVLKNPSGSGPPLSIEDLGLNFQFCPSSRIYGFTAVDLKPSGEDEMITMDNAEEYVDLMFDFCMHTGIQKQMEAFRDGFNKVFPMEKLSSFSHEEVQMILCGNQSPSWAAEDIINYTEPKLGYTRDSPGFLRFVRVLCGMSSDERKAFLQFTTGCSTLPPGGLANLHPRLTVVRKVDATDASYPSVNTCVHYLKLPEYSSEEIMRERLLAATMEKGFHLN
inactive: IRAK-1-4 Inhibitor I -0.076 | ibrutinib -0.027 | [1] 0.001 | ralimetinib 0.054 | [2] -0.048 | [3] -0.091 | [4] 0.141 | pinometostat 0.079 | [5] 0.026 | [6] -0.158 | [7] 0.04 | [8] -0.068 | [9] 0.144 | [10] -0.023 | vemurafenib -0.04 | [11] 0.126 | [12] 0.054 | givinostat 0.038 | barasertib 0.048
active: Nexturastat A 0.273

GTF2A1 (UniProt P52655)
active: [6] -0.415
inactive: IRAK-1-4 Inhibitor I 0.068 | ibrutinib 0.03 | [1] 0.013 | ralimetinib -0.142 | [2] -0.106 | [3] 0.022 | [4] -0.06 | pinometostat 0.035 | [5] 0.014 | [7] -0.086 | [8] -0.05 | [9] -0.023 | [10] -0.006 | Nexturastat A 0.077 | vemurafenib 0.005 | [11] -0.057 | [12] -0.011 | givinostat -0.01 | barasertib 0.021

FEN1 (UniProt P39748)
inactive: IRAK-1-4 Inhibitor I -0.071 | ibrutinib -0.016 | [1] -0.116 | ralimetinib -0.008 | [2] -0.368 | [3] -0.393 | [4] 0.039 | pinometostat -0.03 | [5] -0.067 | [6] -0.016 | [7] 0.018 | [8] -0.08 | [9] 0.045 | [10] 0.057 | Nexturastat A -0.194 | vemurafenib 0.121 | [11] 0.022 | [12] -0.03 | givinostat 0.096 | barasertib 0.088

GDPD1 (UniProt Q8N9F7)
inactive: IRAK-1-4 Inhibitor I 0.02 | ibrutinib -0.03 | [1] 0.044 | ralimetinib 0.066 | [2] -0.03 | [3] 0.04 | [4] 0.03 | pinometostat -0.027 | [5] -0.005 | [6] -0.015 | [7] 0.003 | [8] -0.135 | [9] 0.022 | [10] -0.07 | Nexturastat A -0.026 | vemurafenib 0.022 | [11] -0.081 | [12] 0.099 | givinostat -0.046 | barasertib 0.001

HNRNPUL1 (UniProt Q9BUJ2)
Sequence of UniProt Q9BUJ2 (Q9BUJ2 whole entry, looked up): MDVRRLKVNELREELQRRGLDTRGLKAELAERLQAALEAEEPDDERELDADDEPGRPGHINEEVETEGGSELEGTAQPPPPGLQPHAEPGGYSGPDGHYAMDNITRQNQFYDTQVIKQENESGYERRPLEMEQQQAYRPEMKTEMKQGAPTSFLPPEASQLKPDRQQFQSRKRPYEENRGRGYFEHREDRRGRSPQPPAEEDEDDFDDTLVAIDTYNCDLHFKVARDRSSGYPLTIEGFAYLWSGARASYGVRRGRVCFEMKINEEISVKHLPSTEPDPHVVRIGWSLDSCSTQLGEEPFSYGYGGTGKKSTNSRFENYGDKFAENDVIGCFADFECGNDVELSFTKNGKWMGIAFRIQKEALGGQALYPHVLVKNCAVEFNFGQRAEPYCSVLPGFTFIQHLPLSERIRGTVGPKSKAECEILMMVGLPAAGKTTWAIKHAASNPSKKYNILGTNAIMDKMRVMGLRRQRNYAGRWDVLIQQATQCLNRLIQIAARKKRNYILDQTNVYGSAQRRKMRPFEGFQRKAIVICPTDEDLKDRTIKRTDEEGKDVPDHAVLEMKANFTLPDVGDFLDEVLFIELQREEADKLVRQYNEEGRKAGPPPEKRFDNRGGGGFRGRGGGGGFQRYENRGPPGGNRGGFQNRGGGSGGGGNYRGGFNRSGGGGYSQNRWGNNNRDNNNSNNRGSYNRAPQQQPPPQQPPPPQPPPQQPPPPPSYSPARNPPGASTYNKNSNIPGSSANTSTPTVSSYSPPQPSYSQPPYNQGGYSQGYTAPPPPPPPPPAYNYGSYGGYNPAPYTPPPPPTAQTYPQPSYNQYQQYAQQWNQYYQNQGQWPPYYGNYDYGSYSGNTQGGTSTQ
inactive: IRAK-1-4 Inhibitor I -0.055 | ibrutinib 0 | [1] -0.072 | ralimetinib 0.005 | [2] 0.027 | [3] 0.007 | [4] 0.035 | pinometostat 0.01 | [5] 0.014 | [6] -0.096 | [7] -0.063 | [8] -0.058 | [9] -0.013 | [10] 0.03 | Nexturastat A 0.024 | vemurafenib 0.032 | [11] -0.033 | [12] 0.024 | givinostat 0.046 | barasertib 0.04

FBL (UniProt P22087)
inactive: IRAK-1-4 Inhibitor I -0.094 | ibrutinib 0.048 | [1] -0.03 | ralimetinib 0.17 | [2] 0.146 | [3] 0.199 | [4] 0.184 | pinometostat 0.319 | [5] -0.031 | [6] 0.206 | [7] -0.039 | [8] 0.062 | [9] -0.146 | [10] -0.077 | Nexturastat A 0.243 | vemurafenib -0.11 | [11] -0.058 | [12] 0.165 | givinostat 0.138 | barasertib -0.106

FECH isoform 2 (UniProt P22830)
Sequence of UniProt P22830 (P22830 whole entry, looked up): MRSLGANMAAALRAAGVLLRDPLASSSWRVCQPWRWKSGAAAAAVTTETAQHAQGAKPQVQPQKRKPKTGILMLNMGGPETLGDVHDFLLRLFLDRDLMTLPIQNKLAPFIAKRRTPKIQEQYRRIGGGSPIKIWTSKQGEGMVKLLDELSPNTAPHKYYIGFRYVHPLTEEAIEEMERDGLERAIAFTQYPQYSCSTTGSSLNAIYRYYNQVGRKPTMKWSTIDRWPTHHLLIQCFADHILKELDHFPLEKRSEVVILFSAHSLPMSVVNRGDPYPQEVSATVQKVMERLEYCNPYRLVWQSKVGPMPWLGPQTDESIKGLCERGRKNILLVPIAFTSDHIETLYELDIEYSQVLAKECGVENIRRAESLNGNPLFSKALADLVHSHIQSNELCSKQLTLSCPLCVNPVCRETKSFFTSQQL
active: [3] -0.691
inactive: IRAK-1-4 Inhibitor I 0.408 | ibrutinib 0.082 | [1] 0.129 | ralimetinib 0.159 | [2] 0.426 | [4] -0.144 | pinometostat -0.098 | [5] -0.457 | [6] 0.514 | [7] 0.45 | [8] 0.162 | [9] -0.16 | [10] -0.006 | Nexturastat A -0.123 | vemurafenib 0.022 | [11] -0.167 | [12] 0.367 | givinostat -0.238 | barasertib -0.049

GTF2E2 (UniProt P29084)
Sequence of UniProt P29084 (P29084 whole entry, looked up): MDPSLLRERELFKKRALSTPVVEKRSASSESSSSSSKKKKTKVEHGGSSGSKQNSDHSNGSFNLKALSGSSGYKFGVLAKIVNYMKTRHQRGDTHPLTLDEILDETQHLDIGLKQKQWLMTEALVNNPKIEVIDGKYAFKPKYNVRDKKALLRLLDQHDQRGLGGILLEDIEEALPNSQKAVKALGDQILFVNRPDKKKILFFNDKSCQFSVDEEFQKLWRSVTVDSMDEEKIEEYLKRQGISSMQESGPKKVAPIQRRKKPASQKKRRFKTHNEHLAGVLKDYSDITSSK
inactive: IRAK-1-4 Inhibitor I -0.041 | ibrutinib -0.008 | [1] -0.104 | ralimetinib -0.012 | [2] -0.033 | [3] -0.137 | [4] 0.075 | pinometostat 0.056 | [5] 0.001 | [6] 0.056 | [7] 0.045 | [8] -0.068 | [9] -0.01 | [10] 0.02 | Nexturastat A 0.082 | vemurafenib 0.057 | [11] -0.039 | [12] 0.055 | givinostat 0.059 | barasertib 0.035

GALC (UniProt P54803)
Sequence of UniProt P54803 (P54803 whole entry, looked up): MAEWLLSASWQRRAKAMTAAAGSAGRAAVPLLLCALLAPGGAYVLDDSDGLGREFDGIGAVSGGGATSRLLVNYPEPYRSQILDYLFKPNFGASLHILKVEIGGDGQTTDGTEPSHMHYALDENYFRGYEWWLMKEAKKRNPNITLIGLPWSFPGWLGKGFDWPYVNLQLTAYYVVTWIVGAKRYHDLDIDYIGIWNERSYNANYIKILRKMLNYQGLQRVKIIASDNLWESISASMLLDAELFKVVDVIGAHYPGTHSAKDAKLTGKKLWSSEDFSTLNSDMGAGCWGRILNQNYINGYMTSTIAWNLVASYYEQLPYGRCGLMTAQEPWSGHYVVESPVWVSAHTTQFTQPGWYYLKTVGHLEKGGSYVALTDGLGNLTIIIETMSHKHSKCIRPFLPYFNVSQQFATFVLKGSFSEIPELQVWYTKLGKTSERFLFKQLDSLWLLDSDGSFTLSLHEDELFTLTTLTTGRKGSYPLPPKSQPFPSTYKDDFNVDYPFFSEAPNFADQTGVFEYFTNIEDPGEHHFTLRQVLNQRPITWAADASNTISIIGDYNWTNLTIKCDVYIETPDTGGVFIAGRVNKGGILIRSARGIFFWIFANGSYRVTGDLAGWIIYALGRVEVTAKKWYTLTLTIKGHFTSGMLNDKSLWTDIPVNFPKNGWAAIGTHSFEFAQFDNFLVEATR
inactive: IRAK-1-4 Inhibitor I 0.053 | ibrutinib 0.017 | [1] 0.016 | ralimetinib -0.012 | [2] 0.041 | [3] -0.122 | [4] 0.05 | pinometostat 0.067 | [5] 0.035 | [6] -0.003 | [7] 0.002 | [8] -0.032 | [9] 0 | [10] -0.013 | Nexturastat A 0.012 | vemurafenib -0.03 | [11] -0.03 | [12] -0.049 | givinostat 0.036 | barasertib 0.002
